PubChem BioAssay (NCI)
Compounds without any hit were thinned out: in the full panel of roughly 79,000, 15% have a hit. Calls of active or inactive are those of the source. No stated cut-off is given here; in the data, active means growth inhibition above about 70%; inactive means the rest.

Columns and labels:
[1] = NCI Yeast Anticancer Drug Screen. Data for the rad52 strain (AID 147);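 further: 0% = growth of vehicle-treated control cultures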; settings: S. cerevisiae rad52 mutant growth inhibition, active compounds read high
Method in brief: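 Growth of repair-deficient yeast cells was compared between compound-treated and vehicle-treated cultures to give percent inhibition.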

[2] = NCI Yeast Anticancer Drug Screen. Data for the rad50EPP+ strain (AID 151);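 further: 0% = growth of vehicle-treated control cultures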; settings: S. cerevisiae rad50 mutant strain, active compounds read high
Method in brief: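 Measured: growth inhibition of rad50EPP+ yeast. Reference: vehicle-treated controls. Screen uses strains with defined genetic alterations in DNA damage repair or cell cycle control.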

[3] = NCI Yeast Anticancer Drug Screen. Data for the rad50 strain (AID 155);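 further: 0% = growth of vehicle-only cultures of the same strain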; settings: S. cerevisiae rad50 strain growth inhibition, active compounds read high
Method in brief: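 Cells are treated with compound, grown, and their growth is then scored against vehicle-only cultures of the same repair-deficient yeast strain.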

[4] = NCI Yeast Anticancer Drug Screen. Data for the mec2-1 strain (AID 157); settings: S. cerevisiae mec2-1 strain, active compounds read high
Method in brief: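 Compounds were applied to mec2-1 yeast cells. Their growth was then compared with that of vehicle-treated cultures to give growth inhibition.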

[5] = NCI Yeast Anticancer Drug Screen. Data for the rad14 strain (AID 159);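 further: 0% = growth of vehicle-treated control cultures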; settings: S. cerevisiae rad14 strain growth inhibition, active compounds read high
Method in brief: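 Readout: yeast growth inhibition, referenced to vehicle-only cultures. Strain bears a defined alteration in DNA damage repair.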

[6] = NCI Yeast Anticancer Drug Screen. Data for the sgs1 mgt1 strain (AID 161);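 further: 0% = growth of cultures given vehicle only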; settings: S. cerevisiae sgs1 mgt1 strain, active compounds read high
Method in brief: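 This yeast growth screen uses a strain with defined DNA-repair lesions; compound-treated growth is compared with vehicle-treated growth.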

[7] = NCI Yeast Anticancer Drug Screen. Data for the CLN2oe strain (AID 163);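 further: 0% = growth of vehicle-only control cultures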; settings: S. cerevisiae CLN2oe strain, active compounds read high
Method in brief: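 Cells of an engineered yeast line with disturbed cell-cycle regulation are treated with compound. Inhibition of growth is then calculated relative to the vehicle-treated reference.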

[8] = NCI Yeast Anticancer Drug Screen. Data for the cln2 rad14 strain (AID 165);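 further: 0% = growth equal to vehicle treated cultures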; settings: S. cerevisiae cln2 rad14 strain, active compounds read high
Method in brief: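 Strain: cln2 rad14 yeast, altered in cell cycle control and DNA damage repair. Read-out: growth inhibition vs vehicle.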

[9] = NCI Yeast Anticancer Drug Screen. Data for the bub3 strain (AID 167); settings: S. cerevisiae bub3 mutant strain, active compounds read high
Method in brief: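 Part of a panel of yeast mutants defective in DNA damage repair or cell cycle regulation. Each strain is grown with compound, and inhibition is calculated relative to solvent-treated cultures.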

[10] = NCI Yeast Anticancer Drug Screen. Data for the wt2 strain (AID 169);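 further: 0% = growth of vehicle-treated yeast cultures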; settings: S. cerevisiae wt2 strain growth inhibition, active compounds read high
Method in brief: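 Growth of compound-treated yeast is measured and expressed as inhibition relative to vehicle-only controls.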

[11] = NCI Yeast Anticancer Drug Screen. Data for the mlh1 strain (AID 171);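 further: 0% = growth of vehicle-treated control cultures of the same strain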; settings: S. cerevisiae mlh1 strain growth inhibition, active compounds read high
Method in brief: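 Test agents were incubated with yeast bearing a defined DNA damage repair or cell cycle control alteration; values are growth inhibition normalised to vehicle-treated cultures.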

[12] = NCI Yeast Anticancer Drug Screen. Data for the sgs1 strain (AID 173);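 further: 0% = growth of vehicle-only control cultures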; settings: S. cerevisiae sgs1 mutant, active compounds read high
Method in brief: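 Strain with an altered DNA repair or cell cycle pathway exposed to compound. Growth then measured. Value = inhibition versus vehicle control.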

[13] = NCI Yeast Anticancer Drug Screen. Data for the mlh1 rad18 strain (AID 175); settings: S. cerevisiae mlh1 rad18 strain growth inhibition, active compounds read high
Method in brief: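 A repair-deficient yeast strain is exposed to test compound, and growth is scored relative to vehicle-treated controls.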

[14] = NCI Yeast Anticancer Drug Screen. Data for the rad18 strain (AID 177); settings: S. cerevisiae rad18 mutant growth inhibition, active compounds read high
Method in brief: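 DNA-repair-defective yeast; compound treatment; growth inhibition scored against vehicle.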

[15] = NCI Yeast Anticancer Drug Screen. Data for the wt1 strain (AID 149);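 further: 0% = growth of vehicle-treated wt1 cultures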; settings: S. cerevisiae wt1 strain (SPY 50644) growth inhibition, active compounds read high
Method in brief: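 The wt1 strain was treated with compounds, and growth was compared with vehicle-treated cultures to give inhibition.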

[16] = NCI Yeast Anticancer Drug Screen. Data for the mgt1 strain (AID 153); settings: S. cerevisiae mgt1 mutant growth inhibition, active compounds read high
Method in brief: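 Compounds were applied to mgt1 mutant yeast, and growth was then compared against vehicle-treated control cultures to give percent inhibition.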

[17] = at 5.0 µM (retest, dose inferred, filed as 0.5)
[18] = at 50.0 µM (retest, dose inferred, filed as 5.0)

Measured: growth inhibition

CNc1nc(C)nc2c1cnn2-c1ccc([N+](=O)[O-])cc1
active: [3]; [18] 76% | [3]; at 50.0 µM 79.2% | [3]; at 100.0 µM 88% | [6]; [18] 83% | [12]; at 100.0 µM 80% | [13]; [18] 91% | [14]; at 33.0 µM 89% | [14]; at 100.0 µM 92%
inactive: [1]; at 1.2 µM -1% | [1]; at 3.7 µM -6% | [1]; at 11.0 µM 10% | [1]; at 33.0 µM 26% | [1]; at 100.0 µM 41% | [2]; at 1.2 µM 11% | [2]; at 3.7 µM 17% | [2]; at 11.0 µM 42% | [2]; at 33.0 µM 63% | [2]; at 100.0 µM 69% | [3]; at 1.2 µM -2% | [3]; at 3.7 µM -5% | [3]; [17] 1% | [3]; at 11.0 µM 16% | [3]; at 33.0 µM 68% | [4]; at 1.2 µM 0% | [4]; at 3.7 µM 0% | [4]; [17] -2% | [4]; at 11.0 µM 2% | [4]; at 33.0 µM -1% | [4]; [18] 31% | [4]; at 50.0 µM -1.35% | [4]; at 100.0 µM -2% | [5]; at 1.2 µM 11% | [5]; at 3.7 µM 2% | [5]; at 11.0 µM 22% | [5]; at 33.0 µM 24% | [5]; at 100.0 µM 25% | [6]; [17] 2% | [6]; at 50.0 µM 69.7% | [7]; at 1.2 µM -6% | [7]; at 3.7 µM -5% | [7]; at 11.0 µM -5% | [7]; at 33.0 µM -6% | [7]; at 100.0 µM -8% | [8]; [17] -4% | [8]; [18] 30% | [8]; at 50.0 µM 2% | [9]; at 1.2 µM -5% | [9]; at 3.7 µM -2% | [9]; [17] -2% | [9]; at 11.0 µM -12% | [9]; at 33.0 µM -12% | [9]; [18] 2% | [9]; at 50.0 µM -13.3% | [9]; at 100.0 µM -14% | [10]; at 1.2 µM -4% | [10]; at 3.7 µM 9% | [10]; at 11.0 µM 13% | [10]; at 33.0 µM 24% | [10]; at 100.0 µM 16% | [11]; at 1.2 µM -5% | [11]; at 3.7 µM -1% | [11]; at 11.0 µM 0% | [11]; at 33.0 µM -1% | [11]; at 100.0 µM -1% | [12]; at 1.2 µM 5% | [12]; at 3.7 µM 4% | [12]; at 11.0 µM 44% | [12]; at 33.0 µM 69% | [13]; [17] -8% | [13]; at 50.0 µM 57.5% | [14]; at 1.2 µM -1% | [14]; at 3.7 µM 16% | [14]; at 11.0 µM 49%

Cn1c2nc3ccccc3c-2nc2ccccc21
inactive: [15]; at 1.2 µM 6% | [15]; at 3.7 µM 29% | [2]; at 1.2 µM 52% | [16]; at 1.2 µM 4% | [16]; at 3.7 µM 29% | [3]; at 1.2 µM 27% | [4]; at 1.2 µM 10% | [4]; at 3.7 µM 41% | [4]; [17] 33% | [5]; at 1.2 µM 8% | [5]; at 3.7 µM 31% | [6]; [17] 39% | [8]; [17] 32% | [9]; at 1.2 µM -5% | [9]; at 3.7 µM 22% | [9]; [17] 16% | [10]; at 1.2 µM 7% | [10]; at 3.7 µM 33% | [11]; at 1.2 µM 9% | [11]; at 3.7 µM 46% | [12]; at 1.2 µM 8% | [12]; at 3.7 µM 42% | [13]; [17] 45% | [14]; at 1.2 µM 8% | [14]; at 3.7 µM 42%
active: [15]; at 11.0 µM 79% | [15]; at 33.0 µM 96% | [15]; at 100.0 µM 97% | [2]; at 3.7 µM 93% | [2]; at 11.0 µM 98% | [2]; at 33.0 µM 98% | [2]; at 100.0 µM 98% | [16]; at 11.0 µM 80% | [16]; at 33.0 µM 97% | [16]; at 100.0 µM 97% | [3]; at 3.7 µM 81% | [3]; [17] 75% | [3]; at 11.0 µM 95% | [3]; at 33.0 µM 97% | [3]; [18] 97% | [3]; at 50.0 µM 98.6% | [3]; at 100.0 µM 96% | [4]; at 11.0 µM 87% | [4]; at 33.0 µM 97% | [4]; [18] 98% | [4]; at 50.0 µM 96% | [4]; at 100.0 µM 98% | [5]; at 11.0 µM 82% | [5]; at 33.0 µM 97% | [5]; at 100.0 µM 98% | [6]; [18] 95% | [6]; at 50.0 µM 97.9% | [8]; [18] 96% | [8]; at 50.0 µM 96.2% | [9]; at 11.0 µM 88% | [9]; at 33.0 µM 96% | [9]; [18] 97% | [9]; at 50.0 µM 98.2% | [9]; at 100.0 µM 94% | [10]; at 11.0 µM 83% | [10]; at 33.0 µM 96% | [10]; at 100.0 µM 96% | [11]; at 11.0 µM 91% | [11]; at 33.0 µM 97% | [11]; at 100.0 µM 97% | [12]; at 11.0 µM 88% | [12]; at 33.0 µM 97% | [12]; at 100.0 µM 97% | [13]; [18] 98% | [13]; at 50.0 µM 98.1% | [14]; at 11.0 µM 90% | [14]; at 33.0 µM 97% | [14]; at 100.0 µM 93%

CCCCC1=NNC(=O)C1
inactive: [15]; at 1.2 µM 1% | [15]; at 3.7 µM 2% | [15]; at 11.0 µM 8% | [15]; at 33.0 µM 7% | [15]; at 100.0 µM 5% | [2]; at 1.2 µM -9% | [2]; at 3.7 µM -8% | [2]; at 11.0 µM -16% | [2]; at 33.0 µM -10% | [2]; at 100.0 µM -7% | [3]; at 1.2 µM 3% | [3]; at 3.7 µM -11% | [3]; [17] 45% | [3]; at 11.0 µM -6% | [3]; at 33.0 µM -11% | [3]; at 50.0 µM 3% | [3]; at 100.0 µM 9% | [4]; at 1.2 µM -7% | [4]; at 3.7 µM -5% | [4]; [17] 32% | [4]; at 11.0 µM -8% | [4]; at 33.0 µM -9% | [4]; [18] 57% | [4]; at 50.0 µM -3.3% | [4]; at 100.0 µM 5% | [5]; at 1.2 µM 6% | [5]; at 3.7 µM 11% | [5]; at 11.0 µM 9% | [5]; at 33.0 µM 13% | [5]; at 100.0 µM 18% | [6]; [17] 17% | [6]; [18] -26% | [7]; at 1.2 µM -43% | [7]; at 3.7 µM -48% | [7]; at 11.0 µM -52% | [7]; at 33.0 µM -70% | [7]; at 100.0 µM -28% | [9]; at 1.2 µM -4% | [9]; at 3.7 µM 0% | [9]; [17] 22% | [9]; at 11.0 µM -11% | [9]; at 33.0 µM 0% | [9]; [18] -26% | [9]; at 100.0 µM 7% | [10]; at 1.2 µM -40% | [10]; at 3.7 µM -45% | [10]; at 11.0 µM -64% | [10]; at 33.0 µM -52% | [10]; at 100.0 µM -66% | [11]; at 1.2 µM -11% | [11]; at 3.7 µM 1% | [11]; at 11.0 µM -7% | [11]; at 33.0 µM -10% | [11]; at 100.0 µM -18% | [12]; at 1.2 µM 10% | [12]; at 3.7 µM 12% | [12]; at 11.0 µM 0% | [12]; at 33.0 µM -22% | [12]; at 100.0 µM 5% | [13]; [17] 53% | [13]; [18] 69% | [13]; at 50.0 µM -34.6% | [14]; at 1.2 µM -10% | [14]; at 3.7 µM 1% | [14]; at 11.0 µM 0% | [14]; at 33.0 µM 1% | [14]; at 100.0 µM 24%
active: [3]; [18] 78% | [6]; at 50.0 µM 90% | [9]; at 50.0 µM 81.7%
